This is an account of results in PubChem BioAssay (NCI).

Experiment [1] can be described thus: NCI Yeast Anticancer Drug Screen. Data for the rad50 strain (AID 155).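 Also: 0% = growth of vehicle-only cultures of the same strain.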 To be noted: S. cerevisiae rad50 strain growth inhibition, active compounds read high. Summed up: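 Yeast carrying a defined DNA repair defect were exposed to test compounds, and growth was compared with vehicle-treated controls to give percent inhibition.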
Experiment [2] can be described thus: NCI Yeast Anticancer Drug Screen. Data for the mec2-1 strain (AID 157). The settings on record: S. cerevisiae mec2-1 strain, active compounds read high. Summed up:
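Each compound was tested on mec2-1 yeast, a strain altered in DNA damage repair or cell cycle control. Growth inhibition is reported relative to vehicle.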

Experiment [3] can be described thus: NCI Yeast Anticancer Drug Screen. Data for the sgs1 mgt1 strain (AID 161).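 Also: 0% = growth of cultures given vehicle only.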 The settings on record: S. cerevisiae sgs1 mgt1 strain, active compounds read high. Summed up: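 Genetically altered yeast, compound exposure, growth inhibition relative to vehicle.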
Experiment [4] in a line: NCI Yeast Anticancer Drug Screen. Data for the cln2 rad14 strain (AID 165).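 Also: 0% = growth equal to vehicle treated cultures.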 The settings on record: S. cerevisiae cln2 rad14 strain, active compounds read high. The gist of the method:
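Test compounds were added to cln2 rad14 yeast cultures; inhibition of growth was then determined by comparison with vehicle treatment.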

Experiment [5] is described as follows: NCI Yeast Anticancer Drug Screen. Data for the bub3 strain (AID 167). The settings on record: S. cerevisiae bub3 mutant strain, active compounds read high. The gist of the method: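 Compounds were applied to a genetically altered yeast strain carrying a cell-cycle control defect. Growth inhibition was scored against vehicle-treated controls.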
A short description of experiment [6]: NCI Yeast Anticancer Drug Screen. Data for the mlh1 rad18 strain (AID 175). To be noted: S. cerevisiae mlh1 rad18 strain growth inhibition, active compounds read high. Summed up: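 Inhibition values reflect reduced growth of mutant yeast versus vehicle-treated controls following compound exposure; the mutations affect DNA damage repair.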
Where [7] appears, read: at 5.0 µM (retest, dose inferred, filed as 0.5).
Setting [8] is: at 50.0 µM (retest, dose inferred, filed as 5.0).

About 79,000 compounds went through this panel and 15% of them were active in at least one assay; those are over-represented in the sample as a whole. A number with no mark means an inactive call. Calls of active or inactive are those of the source. Rule as the data show it: active = growth inhibition above about 70%; inactive = the rest.

Consider `O=C(c1ccccc1)N(C(=S)N(C(=O)c1ccccc1)c1ccccc1)c1ccccc1`, for which the growth inhibition in experiment [1] (setting [7]) was -3%; in experiment [1] (setting [8]) it was 12%; in experiment [1] (at 50.0 µM), 99% (active); in experiment [2] (setting [7]) it was -1%; in experiment [2] (setting [8]), -2%; in experiment [2] (at 50.0 µM), 99.7% (active). Further, the growth inhibition in experiment [3] (setting [7]) is 1%; in experiment [3] (setting [8]), -4%; in experiment [3] (at 50.0 µM), 99.2% (active); in experiment [4] (setting [7]) it was 3%; in experiment [4] (setting [8]), -7%; in experiment [4] (at 50.0 µM), 98.8% (active). In addition, the growth inhibition in experiment [5] (setting [7]) is 0%; in experiment [5] (setting [8]) it was -3%; in experiment [5] (at 50.0 µM), 99% (active); in experiment [6] (setting [7]) it was -1%; in experiment [6] (setting [8]), -3%; in experiment [6] (at 50.0 µM) it was 99.1% (active).
Turning to `C(/Cc1ccc2c(c1)OCO2)=N\NC1=NCCCCN1`, the growth inhibition was -3% in experiment [1] (setting [7]); -18% in experiment [1] (setting [8]); 15.7% in experiment [1] (at 50.0 µM); -3% in experiment [2] (setting [7]); -5% in experiment [2] (setting [8]); -7.25% in experiment [2] (at 50.0 µM). Moreover, the growth inhibition in experiment [3] (setting [7]) was -2%; in experiment [3] (setting [8]) it was -15%; in experiment [3] (at 50.0 µM) it was -16.2%; in experiment [4] (setting [7]), 0%; in experiment [4] (setting [8]) it was -17%; in experiment [4] (at 50.0 µM) it was 28.8%. For the same molecule, the growth inhibition is -1% in experiment [5] (setting [7]); -20% in experiment [5] (setting [8]); 3.2% in experiment [5] (at 50.0 µM); 0% in experiment [6] (setting [7]); -18% in experiment [6] (setting [8]); -6.5% in experiment [6] (at 50.0 µM).
Turning to `CC1SC2(C(=O)Nc3ccc(Br)cc32)N(c2ccc(Cl)cc2)C1=O` (stereo not given), the growth inhibition was 13% in experiment [1] (setting [7]); 99% (active) in experiment [1] (setting [8]); 50.4% in experiment [1] (at 50.0 µM); 2% in experiment [2] (setting [7]); 99% (active) in experiment [2] (setting [8]); 99.5% (active) in experiment [2] (at 50.0 µM). The growth inhibition is -2% in experiment [3] (setting [7]); 98% (active) in experiment [3] (setting [8]); 56.1% in experiment [3] (at 50.0 µM); -3% in experiment [4] (setting [7]); 95% (active) in experiment [4] (setting [8]); 90.8% (active) in experiment [4] (at 50.0 µM). The growth inhibition in experiment [5] (setting [7]) was 15%; in experiment [5] (setting [8]), 99% (active); in experiment [5] (at 50.0 µM) it was 96.9% (active); in experiment [6] (setting [7]) it was 10%; in experiment [6] (setting [8]), 99% (active); in experiment [6] (at 50.0 µM) it was -8.55%.
With `CN(C)C(=S)/N=c1\ssc(=S)n1Cc1ccco1`, the growth inhibition in experiment [1] (setting [7]) was 22%; in experiment [1] (setting [8]), -7%; in experiment [1] (at 50.0 µM), 1.55%; in experiment [2] (setting [7]), 0%; in experiment [2] (setting [8]), -8%; in experiment [2] (at 50.0 µM), -3.4%. Besides, the growth inhibition was -15% in experiment [3] (setting [7]); -9% in experiment [3] (setting [8]); -15.8% in experiment [3] (at 50.0 µM); -7% in experiment [4] (setting [7]); -11% in experiment [4] (setting [8]); 0.45% in experiment [4] (at 50.0 µM). Besides, the growth inhibition in experiment [5] (setting [7]) was 2%; in experiment [5] (setting [8]) it was -5%; in experiment [5] (at 50.0 µM), 47.3%; in experiment [6] (setting [7]), -2%; in experiment [6] (setting [8]) it was -9%; in experiment [6] (at 50.0 µM), -4.25%.
For the molecule `CCC(=O)Oc1c(Cl)cc(Cl)c(Cl)c1Cl`, the growth inhibition is 4% in experiment [1] (setting [7]); 56% in experiment [1] (setting [8]); 43.4% in experiment [1] (at 50.0 µM); 6% in experiment [2] (setting [7]); 59% in experiment [2] (setting [8]); 14.2% in experiment [2] (at 50.0 µM). For the same molecule, the growth inhibition in experiment [3] (setting [7]) was 2%; in experiment [3] (setting [8]), 79% (active); in experiment [3] (at 50.0 µM), 48.1%; in experiment [4] (setting [7]), -3%; in experiment [4] (setting [8]), 30%; in experiment [4] (at 50.0 µM) it was 5.45%. For the same molecule, the growth inhibition in experiment [5] (setting [7]) was -3%; in experiment [5] (setting [8]), 54%; in experiment [5] (at 50.0 µM) it was 14.2%; in experiment [6] (setting [7]), 16%; in experiment [6] (setting [8]), 90% (active); in experiment [6] (at 50.0 µM), 74.3% (active).
As to `O=C1C(Br)CCC1(c1ccccc1)c1ccccc1` (stereo not given), the growth inhibition in experiment [1] (setting [7]) is 5%; in experiment [1] (setting [8]) it was 91% (active); in experiment [1] (at 50.0 µM), 97% (active); in experiment [2] (setting [7]) it was 6%; in experiment [2] (setting [8]) it was 93% (active); in experiment [2] (at 50.0 µM), 97.2% (active). Further, the growth inhibition is 4% in experiment [3] (setting [7]); 97% (active) in experiment [3] (setting [8]); 98% (active) in experiment [3] (at 50.0 µM); 4% in experiment [4] (setting [7]); 78% (active) in experiment [4] (setting [8]); 78.8% (active) in experiment [4] (at 50.0 µM). The growth inhibition in experiment [5] (setting [7]) was -10%; in experiment [5] (setting [8]), 94% (active); in experiment [5] (at 50.0 µM), 95.7% (active); in experiment [6] (setting [7]) it was 3%; in experiment [6] (setting [8]), 96% (active); in experiment [6] (at 50.0 µM), 98.2% (active).
Turning to `CC12CCC(c3sc(N)c(C#N)c31)C2(C)C` (stereo not given), the growth inhibition in experiment [1] (setting [7]) is -14%; in experiment [1] (setting [8]), -34%; in experiment [1] (at 50.0 µM), 39%; in experiment [2] (setting [7]) it was -2%; in experiment [2] (setting [8]), -25%; in experiment [2] (at 50.0 µM) it was 60.2%. For the same molecule, the growth inhibition was -13% in experiment [3] (setting [7]); -4% in experiment [3] (setting [8]); 34.5% in experiment [3] (at 50.0 µM); 3% in experiment [4] (setting [7]); 1% in experiment [4] (setting [8]); 13.8% in experiment [4] (at 50.0 µM). For the same molecule, the growth inhibition in experiment [5] (setting [7]) is -15%; in experiment [5] (setting [8]) it was -20%; in experiment [5] (at 50.0 µM), 31.7%; in experiment [6] (setting [7]) it was -36%; in experiment [6] (setting [8]), -9%; in experiment [6] (at 50.0 µM), 43.8%.
Consider `CC1CCC(=NNC(N)=O)CC1` (stereo not given), for which the growth inhibition was -1% in experiment [1] (setting [7]); -6% in experiment [1] (setting [8]); 3.9% in experiment [1] (at 50.0 µM); -11% in experiment [2] (setting [7]); -2% in experiment [2] (setting [8]); -10.9% in experiment [2] (at 50.0 µM). Further, the growth inhibition in experiment [3] (setting [7]) was -1%; in experiment [3] (setting [8]) it was -4%; in experiment [3] (at 50.0 µM), 2.45%; in experiment [4] (setting [7]) it was -5%; in experiment [4] (setting [8]) it was -1%; in experiment [4] (at 50.0 µM), 34.9%. Besides, the growth inhibition was -3% in experiment [5] (setting [7]); -3% in experiment [5] (setting [8]); 9.5% in experiment [5] (at 50.0 µM); -1% in experiment [6] (setting [7]); -4% in experiment [6] (setting [8]); -19.2% in experiment [6] (at 50.0 µM).
Turning to `O=c1cc(N=Nc2ccc(Cl)c(Cl)c2)[nH]c(=O)[nH]1`, the growth inhibition is 37% in experiment [1] (setting [7]); 95% (active) in experiment [1] (setting [8]); 85.8% (active) in experiment [1] (at 50.0 µM); 25% in experiment [2] (setting [7]); 97% (active) in experiment [2] (setting [8]); 86.6% (active) in experiment [2] (at 50.0 µM). The growth inhibition is 54% in experiment [3] (setting [7]); 97% (active) in experiment [3] (setting [8]); 88.7% (active) in experiment [3] (at 50.0 µM); 32% in experiment [4] (setting [7]); 97% (active) in experiment [4] (setting [8]); 89.5% (active) in experiment [4] (at 50.0 µM). Further, the growth inhibition was 73% (active) in experiment [5] (setting [7]); 97% (active) in experiment [5] (setting [8]); 86.8% (active) in experiment [5] (at 50.0 µM); 41% in experiment [6] (setting [7]); 96% (active) in experiment [6] (setting [8]); 82% (active) in experiment [6] (at 50.0 µM).
Consider `COc1ccccc1/C=C/c1ccnc2ccccc12`, for which the growth inhibition is 31% in experiment [1] (setting [7]); 97% (active) in experiment [1] (setting [8]); 72.7% (active) in experiment [1] (at 50.0 µM); 15% in experiment [2] (setting [7]); 97% (active) in experiment [2] (setting [8]); 90.2% (active) in experiment [2] (at 50.0 µM). In addition, the growth inhibition in experiment [3] (setting [7]) is 24%; in experiment [3] (setting [8]), 98% (active); in experiment [3] (at 50.0 µM), 88% (active); in experiment [4] (setting [7]), 13%; in experiment [4] (setting [8]), 84% (active); in experiment [4] (at 50.0 µM) it was 65.1%. The growth inhibition was 24% in experiment [5] (setting [7]); 97% (active) in experiment [5] (setting [8]); 84.8% (active) in experiment [5] (at 50.0 µM); 24% in experiment [6] (setting [7]); 96% (active) in experiment [6] (setting [8]); 91.7% (active) in experiment [6] (at 50.0 µM).
